Assay results as given in PubChem BioAssay (NCATS).
Records with an inconclusive call do not appear. Calls of active or inactive are those of the source. Calls follow the shape of the dose curve; as a rule, active = well fitted curve in the direction sought with a large enough effect; inconclusive = small, poorly fitted or top-dose-only effect, or another doubt; inactive = no such curve, though single readings can be large; an effect the other way counts as inactive or inconclusive.

Assays:
[1] = Cell Viability - LYMP2-012 (AID 982);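 also: cellular ATP by luciferase luminescence where a drop means cytotoxicity; cells exposed to compound for one day before reading; nearly all actives have a fitted effect of over 55% in size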; also: potency is read from the fitted curve at half-maximal effect
[2] = Cell Viability - LYMP2-014 (AID 983);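 also: cells exposed to compound for 24 h at 37 °C; nearly all actives have a fitted effect of over 50% in size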; also: potency is read from the fitted curve at half-maximal effect
Summary of the method: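 Cells are plated at 2500/well and left 5 hr at 37 C. Compounds are added across a concentration range and incubated 24 hr at 37 C in complete medium. CellTiter-Glo is added, and luminescence is read after 30 min at room temperature.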

[3] = Cell Viability - LYMP2-016 (AID 984);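 also: cells exposed to compound for 24 hours at 37 °C; nearly all actives have a fitted effect of over 55% in size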; also: potency is read from the fitted curve at half-maximal effect
Summary of the method: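 Human lymphoblastoid cells (LYMP2-016), 2500/well in complete medium, preincubated 5 hr at 37 C, then compound-treated 24 hr at 37 C. Intracellular ATP read by CellTiter-Glo luminescence after 30 min at room temperature; AC50 from Hill-equation concentration-response fits.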

[4] = Cell Viability - LYMP2-018 (AID 985);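 also: compound exposure lasted 24 hr at 37 °C; nearly all actives have a fitted effect of over 50% in size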; also: potency is read from the fitted curve at half-maximal effect
Summary of the method: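 Seed 2500 lymphoblastoid cells per well, incubate 5 hr at 37 C, add compound and incubate 24 hr at 37 C, add CellTiter-Glo, wait 30 min at room temperature, then read luminescence.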

[5] = Cell Viability - LYMP2-020 (AID 986);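 also: cells exposed to compound for 24 h at 37 °C; nearly all actives have a fitted effect of over 55% in size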; also: potency is read from the fitted curve at half-maximal effect
Summary of the method: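 Seed 2500 cells per well and incubate 5 hr at 37 C. Add compounds at a concentration series and incubate 24 hr at 37 C. Add CellTiter-Glo, wait 30 min at RT, read luminescence, and fit a Hill curve for AC50.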

[6] = Cell Viability - LYMP2-022 (AID 987); also: nearly all actives have a fitted effect of over 55% in size; also: potency is read from the fitted curve at half-maximal effect
Summary of the method: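 Cells were seeded at 2500 per well, rested 5 hr at 37 C, and treated with titrated compounds for 24 hr at 37 C. Cellular ATP was then quantified by luciferase luminescence, and AC50 values were derived from Hill-modelled concentration-response curves.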

[7] = Cell Viability - LYMP2-024 (AID 988); also: nearly all actives have a fitted effect of over 60% in size; also: potency is read from the fitted curve at half-maximal effect
Summary of the method: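 qHTS cytotoxicity, human lymphoblastoid line, complete medium; 24 h cpd treatment, 37 C; CellTiter-Glo ATP luminescence readout; tetraoctylammonium bromide positive control; AC50 via Hill fit.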

[8] = Cell Viability - LYMP2-026 (AID 989);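 also: cells exposed to compound for 24 h at 37 °C; nearly all actives have a fitted effect of over 50% in size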; also: potency is read from the fitted curve at half-maximal effect
Summary of the method: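 Cells are seeded at 2500 per well and held 5 hr at 37 C. Compounds are added in concentration series for 24 hr, then CellTiter-Glo reagent is applied and luminescence read.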

[9] = Cell Viability - LYMP1-002 - Assay at 24 hr (AID 993); also: potency is read from the fitted curve at half-maximal effect
Summary of the method: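 Acute toxicity is measured as concentration-dependent loss of cellular ATP in a human lymphoblastoid line (Coriell LYMP1-002) after 24 h treatment in complete medium. ATP is quantified by luciferase luminescence and AC50 derived by Hill modelling.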

[10] = biological target: Alpha-galactosidase A (Homo sapiens) (UniProt P06280); assay: Counterscreen for Glucocerebrosidase Inhibitors: qHTS Assay for Human alpha-Galactosidase at pH 4.5 (AID 992)
Alpha-galactosidase A (Homo sapiens), sequence (P06280 whole entry, looked up): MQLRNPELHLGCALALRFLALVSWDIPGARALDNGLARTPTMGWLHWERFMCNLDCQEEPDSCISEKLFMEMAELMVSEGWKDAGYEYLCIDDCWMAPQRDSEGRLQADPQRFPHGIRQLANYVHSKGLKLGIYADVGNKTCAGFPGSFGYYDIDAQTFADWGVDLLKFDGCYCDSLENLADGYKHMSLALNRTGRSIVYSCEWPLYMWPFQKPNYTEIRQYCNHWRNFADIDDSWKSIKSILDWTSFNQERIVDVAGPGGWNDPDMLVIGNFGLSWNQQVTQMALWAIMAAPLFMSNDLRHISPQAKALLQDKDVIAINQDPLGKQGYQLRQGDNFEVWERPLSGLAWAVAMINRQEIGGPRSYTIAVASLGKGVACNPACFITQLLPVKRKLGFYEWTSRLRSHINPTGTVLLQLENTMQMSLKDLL
Summary of the method: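 Fluorogenic 1536-well qHTS at pH 4.5 (citrate, Tween-20): 2 nM enzyme, 80 uM 4-MU-alpha-galactoside, 20 min room temperature, NaOH/glycine stop. Titration 0.7 nM to 77 uM, data normalized to no-enzyme and full-activity controls, Hill-fitted AC50.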

Measured: Potency

Cc1ncc([N+](=O)[O-])n1CCO
not listed: [10]
inactive: all other assays above

Cc1nnc(NS(=O)(=O)c2ccc(N)cc2)s1
not listed: [10]
inactive: all other assays above

O=C(N[C@H](CO)[C@H](O)c1ccc([N+](=O)[O-])cc1)C(Cl)Cl
not listed: [10]
inactive: all other assays above

C[C@]12C=CC(=O)C=C1CC[C@@H]1[C@@H]2C(=O)C[C@@]2(C)[C@H]1CC[C@]2(O)C(=O)CO
not listed: [10]
inactive: all other assays above

Cc1cc(NS(=O)(=O)c2ccc(N)cc2)no1
not listed: [10]
inactive: all other assays above

CC[C@H](C)C(=O)O[C@H]1C[C@@H](C)C=C2C=C[C@H](C)[C@H](CC[C@@H]3C[C@@H](O)CC(=O)O3)[C@H]21
not listed: [5] | [10]
inactive: all other assays above

N[C@@H](Cc1ccc(O)c(O)c1)C(=O)O
inactive: [10]

NNC(=O)c1ccncc1
not listed: [10]
inactive: all other assays above

COc1ccc2cc3[n+](cc2c1OC)CCc1cc2c(cc1-3)OCO2
active: [6] 31600 nM | [7] 39800 nM
inactive: [9]

OCc1ccc(-c2nn(Cc3ccccc3)c3ccccc23)o1
inactive: [10]

CCc1cc(C(N)=S)ccn1
not listed: [10]
inactive: all other assays above

CC(=O)[C@H]1CC[C@H]2[C@@H]3CCC4=CC(=O)CC[C@]4(C)[C@H]3CC[C@]12C
inactive: [10]

NC(=O)c1cccc(N)c1
inactive: [10]

CC(C)(C)NC(=O)[C@H]1CC[C@H]2[C@@H]3CC[C@H]4NC(=O)C=C[C@]4(C)[C@H]3CC[C@]12C
inactive: [10]

CN(C)c1ccc(C(=C2C=CC(=[N+](C)C)C=C2)c2ccc(N(C)C)cc2)cc1
active: [1] 1000 nM | [2] 2000 nM | [3] 2000 nM | [4] 2000 nM | [5] 2000 nM | [6] 794 nM | [7] 2000 nM | [8] 2510 nM | [9] 3160 nM

CC1=NN(c2ccccc2)C(=O)C1
not listed: [10]
inactive: all other assays above

Cc1ccc(S(=O)(=O)N[C@@H](Cc2ccccc2)C(=O)CCl)cc1
inactive: [10]

Cc1noc(NS(=O)(=O)c2ccc(N)cc2)c1C
not listed: [10]
inactive: all other assays above

O=C(O)c1cc(=O)[nH]c(=O)[nH]1
not listed: [10]
inactive: all other assays above

N=C(N)c1ccc(OCCCCCOc2ccc(C(=N)N)cc2)cc1
active: [6] 39800 nM

Cc1ccnc2c1NC(=O)c1cccnc1N2C1CC1
not listed: [10]
inactive: all other assays above

NC(N)=NC(N)=NCCc1ccccc1
not listed: [5] | [10]
inactive: all other assays above

COc1cc2ncnc(Nc3cccc(Cl)c3)c2cc1OC
inactive: [10]
